# Data as given in PubChem BioAssay (Tox21).
# Records with an inconclusive call do not appear. Where a call stands in place of a potency, no number is given. Unmarked numbers belong to inactive results. Active and inactive are the calls of the source. Calls follow the shape of the dose curve; as a rule, active = well fitted cell-killing curve with a large enough effect in the repeat runs; inconclusive = weak or mixed curves, or effect the other way; inactive = no such curve, though single readings can be large or run the other way.
# Assay: qHTS assay for small molecule activators of the heat shock response signaling pathway - cell viability counter screen (AID 743209); also: nearly all actives have a fitted effect of over 50% in size
# Settings: HSE-bla HeLa viability, CellTiter-Glo luminescence, 5 h; series mostly up to 62.6 µM
# From the text: U.S. Tox21 Program National Center for Advancing Translational Sciences [NCATS] NIH Chemical Genomics Center [NCGC] U.S. Environmental Protection Agency [EPA] National Institutes of Environmental Health Sciences [NIEHS] National Toxicology Program [NTP] U.S. Food and Drug Administration [FDA] Tox21 Assay Overview: Various chemicals, environmental and physiological stress conditions may lead to the activation of heat shock response/ unfolded protein response (HSR/UPR). There are three heat shock transcription factors (HSFs) (HSF-1, -2, and -4) mediating transcriptional regulation of the human HSR. To identify the compounds that activate HSR signaling, HSE-bla HeLa cell line (Invitrogen, Carlsbad, CA, USA) containing a beta-lactamase reporter gene under the control of the heat shock response elements was used to screen Tox21 10K compound library. The cytotoxicity of the Tox21 compound library against the HSE-bla HeLa cell line was tested in parallel by measuring the cell viability using CellTiter-Glo assay (Promega, Madison, WI) in the same wells.
# Tox21 Assay Protocol Summary: The CellSensor HSE-bla HeLa cells (Invitrogen, Carlsbad, CA, USA) were dispensed at 1500 cells/6uL/well into 1536-well black wall/clear bottom plates using a Multidrop combi (Thermo Fisher Scientific, Waltham, MA) dispenser. After the assay plates were incubated at 37 C and 5% CO2 overnight, 23 nL of compounds dissolved in DMSO, positive controls or DMSO only was transferred to the assay plate by a Pintool station (Kalypsys, San Diego, CA). The plates were incubated at 37 C for 5 h. After 1 uL of LiveBLAzerTM B/G FRET substrate was added using a Flying Reagent Dispenser (FRD, Beckman Coulter, Indianapolis, IN, USA), the plates were incubated at room temperature for 2.5 h, and fluorescence intensity was measured by an Envision plate reader (PerkinElmer, Shelton, CT). For cell viability readout that measures cytotoxicity, 3 ul/well of CellTiter-Glo reagent was added into the assay plates using a FRD. After 30 min incubation at room temperature, the luminescence intensity in the plates was measured using a ViewLux (PerkinElmer) plate reader.
# Potency is read from the fitted curve at half-maximal effect.
SMILES,Potency,"activity change, negative = cytotoxicity"
CCCCc1ccc(Cl)cc1,inactive,–
Cc1nnc(C(=O)NC(C)(C)c2nc(C(=O)NCc3ccc(F)cc3)c(O)c(=O)n2C)o1,inactive,–
Cc1cc(C)c(C)c(C)c1,inactive,–
O=C1c2ccccc2C(=O)N1CO,inactive,–
COC(=O)c1ccc(NC(C)=O)cc1OC,inactive,–
CCN1CCN(C(=O)N[C@@H](C(=O)N[C@@H]2C(=O)N3[C@@H]2SC(C)(C)[C@H]3C(=O)O)c2ccccc2)C(=O)C1=O,inactive,–
O=c1[nH]c(=O)c2cn[nH]c2[nH]1,inactive,–
NNC(=O)CCCCC(=O)NN,inactive,–
CCOc1ccccc1OCCN[C@H](C)Cc1ccc(OC)c(S(N)(=O)=O)c1,inactive,–
CC(O)CCCCn1c(=O)c2c(ncn2C)n(C)c1=O (stereo not given),inactive,–
Nc1nc(Cl)cc(Cl)n1,55 µM (active),–
CCCCCCCCC1CO1 (stereo not given),inactive,–
CCC(C)(C)C,inactive,–
CC1=C(O)C(=O)CO1,inactive,–
CCCCCC(=O)CC,inactive,–
O=C(O)P(=O)(O)O,inactive,–
C[C@]12C=CC(=O)C=C1[C@@H](F)C[C@@H]1[C@@H]2[C@@H](O)C[C@@]2(C)[C@H]1CC[C@]2(O)C(=O)CO,inactive,–
Clc1ccc2c(c1)Nc1ccccc1S2,inactive,–
CCOC(=O)CN1CCCC1=O,inactive,–
CC1(C)S[C@@H]2[C@H](NC(=O)Cc3ccccc3)C(=O)N2[C@H]1C(=O)O (tested in a mixture with another compound),inactive,–

SMILES,Potency,"activity change, negative = cytotoxicity"
C[C@@H]1NC(=O)[C@@H](N)CNC(=O)[C@H](C2CCNC(N)=N2)NC(=O)/C(=C/NC(N)=O)NC(=O)[C@H](CNC(=O)C[C@@H](N)CCCN)NC1=O (stereo not given in full),–,-24.2% [at 0.55 µM]
CCN1CCN(C(=O)N[C@@H](C(=O)N[C@@H]2C(=O)N3C(C(=O)O)=C(CSc4nnnn4C)CS[C@H]23)c2ccc(O)cc2)C(=O)C1=O,inactive,–
C=CCn1cc[n+](C)c1,inactive,–
CCC(C)SSC(C)CC (stereo not given),inactive,–
O=C(O)CCC(=O)Nc1ccc(S(=O)(=O)Nc2nccs2)cc1,inactive,–
Cc1cc(=O)oc2cc(O[C@@H]3SC[C@@H](O)[C@H](O)[C@H]3O)ccc12,inactive,–
COC(=O)/C=C(\C)CCC=C(C)C,inactive,–
CC(=O)c1c(C)cc(C(C)(C)C)cc1C,inactive,–
O=Cc1ccc(C(=O)O)cc1,inactive,–
CCCCCCCCCCCCCC(=O)OCC,inactive,–
CNC(=O)c1c(I)c(NC(C)=O)c(I)c(C(=O)O)c1I,inactive,–
CC(CN1CC(=O)NC(=O)C1)N1CC(=O)NC(=O)C1 (stereo not given),inactive,–
c1coc(Cn2cccc2)c1,inactive,–
CCCCCCCCCCCBr,inactive,–
CCCCN=C(N)N=C(N)N,inactive,–
COc1cc(OC)cc(OC)c1,inactive,–
O=C(O)/C=C(\CC(=O)O)C(=O)O,inactive,–
CC(C)OCCO,inactive,–
CCCCCCCOC(C)=O,inactive,–
O=C(O)CCCCCCCCCC(=O)O,inactive,–
